AGP1-GFP MLPCN – yeast TOR pathway AGP1-GFP modulation; S. cerevisiae AGP1-GFP multiplex flow cytometry, 3 h; GFP as percent of DMSO wells; 320,000 tested, 0.02% active; GFP response vs DMSO, % at 10 µM;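 active = GFP response relative to DMSO above a set limit, near screen average plus 3 SD, cut at about 150% in these data; inconclusive = fewer than 70 cells counted for the yeast strain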;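 note: median GFP channel fluorescence of the gated AGP1 strain per well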
MEP2 TOR yeast – modulators of TOR pathway MEP2-GFP in S. cerevisiae; S. cerevisiae MEP2-GFP strain, flow cytometry GFP, 3 h; 100% = DMSO control level; GFP response vs DMSO, % at 10 µM; 330,000 tested, 0.51% active; AID 2016;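 active = GFP response versus DMSO above a set limit, roughly screen mean plus 3 SD, cut at about 180% in these data; inconclusive = fewer than 70 cells counted for a yeast strain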;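 note: median GFP fluorescence of the barcode-gated MEP2-GFP cells per well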
LAP4 TOR yeast – yeast TOR pathway LAP4-GFP modulation | S. cerevisiae LAP4-GFP multiplex, flow cytometry GFP, 3 h; median GFP as percent of DMSO wells | GFP response vs DMSO, % at 10 µM | 320,000 tested, 0.34% active | AID 2023;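 active = GFP response vs DMSO above a set limit, about the screen mean plus 3 SD, cut at about 150% in these data; inconclusive = under 70 cell events counted for the yeast strain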
RPL19A TOR yeast – yeast TOR pathway RPL19A-GFP modulation; percent response vs DMSO, % at 10 µM; 330,000 tested, 0.3% active; AID 2025; S. cerevisiae RPL19A-GFP strain, flow cytometry, 3 h; stronger effect = lower value;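 active = percent response vs DMSO below 50%; inconclusive = fewer than 70 events counted for the yeast strain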;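 note: median channel GFP fluorescence of the barcoded RPL19A-GFP strain; ratio of sample median GFP to plate DMSO average so 100% = DMSO; lower means less RPL19A-GFP as with rapamycin TOR inhibition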
CIT2-GFP yeast – modulators of TOR pathway CIT2-GFP in S. cerevisiae; 320,000 tested, 0.065% active; GFP response vs DMSO, % at 10 µM; S. cerevisiae CIT2-GFP strain, flow cytometry, 3 h; 100 means same as DMSO wells;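 active = GFP response relative to DMSO above a set limit, near the screen mean plus 3 SD, cut at about 150% in these data; inconclusive = Fewer than 70 cells measured for a yeast strain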;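 note: ratio of well median GFP fluorescence to mean of DMSO wells on the plate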
LAP4-GFP pick2 – reconfirmed LAP4-GFP TOR pathway modulator in yeast; AID 2621; shares compounds with LAP4 TOR yeast; GFP response vs DMSO, % at 10 µM; 590 tested, 20% active; S. cerevisiae LAP4-GFP strain, flow cytometry GFP, 3 h;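 active = GFP signal as percent of the solvent control above about 150%, meaning raised reporter expression, limit read from the data; inconclusive = fewer than 70 cells counted in the well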;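 note: ratio of well median GFP fluorescence to plate DMSO mean so 100% = DMSO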
MEP2-GFP pick2 – second confirmation of modulators of TOR reporter MEP2-GFP in yeast | GFP response vs DMSO, % at 10 µM | S. cerevisiae MEP2-GFP strain, flow cytometry GFP, 3 h | AID 2622 | shares compounds with LAP4 TOR yeast | 590 tested, 10% active;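 active = GFP signal above 150% of the solvent control wells, that is a rise of more than half; inconclusive = fewer than 70 yeast cells counted in the well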;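 note: median channel GFP fluorescence of all gated yeast cells per well; ratio of median GFP to plate DMSO average so 100% = DMSO level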
RPL19A GFP CP2 – reconfirmed modulator of RPL19A-GFP TOR reporter in yeast | GFP response vs DMSO, % at 10 µM | S. cerevisiae RPL19A-GFP strain, flow cytometry GFP, 3 h; stronger effect = lower value; 100% means same as DMSO wells | 590 tested, 3% active | shares compounds with LAP4 TOR yeast | AID 2623;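 active = under 65% GFP response relative to DMSO; inconclusive = yeast strain with under 70 measured events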;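 note: median GFP channel fluorescence per well over the all cells gate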
CIT2 GFP CP2 – second confirmation of modulators of TOR reporter CIT2-GFP in yeast; shares compounds with LAP4 TOR yeast; 590 tested, 8% active; GFP response vs DMSO, % at 10 µM; S. cerevisiae CIT2-GFP strain, flow cytometry GFP, 3 h; DMSO control wells read 100%; AID 2624;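 active = GFP response vs DMSO above about 150%, limit read from the data; inconclusive = fewer than 70 events counted for a yeast strain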;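 note: median green fluorescence per well over all gated yeast cells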
AGP1 GFP CP2 – second confirmation of modulators of TOR reporter AGP1-GFP in yeast | shares compounds with LAP4 TOR yeast | percent response vs DMSO, % at 10 µM | 590 tested, under 10 active | AID 2643 | S. cerevisiae AGP1-GFP strain, flow cytometry GFP, 3 h;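 active = over 150 percent of DMSO response; inconclusive = yeast strain measured with under 70 events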;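 note: median GFP channel fluorescence over all cells without mother daughter split; sample median GFP divided by mean DMSO control so 100% equals DMSO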
s288c autofluor – yeast s288c autofluorescence artifact, counter-screen; fluorescence change (kMESF span) at 33 µM; AID 2757; 610 tested, under 10 active; shares compounds with LAP4 TOR yeast; S. cerevisiae s288c, 520 nm autofluorescence, flow cytometry, 3 h; stronger effect = higher value; zero means same as solvent-only cells;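 active = fluorescence span over the dose series, or activity score, above about 33, limit read from the data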
s288c autofl DR – yeast s288c autofluorescence artifact in dose response. shares compounds with LAP4 TOR yeast. S. cerevisiae s288c parental, compound autofluorescence, flow cytometry, 3 h. fluorescence change (span) at 33 µM. 110 tested, under 10 active. AID 488829;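 active = fluorescence change span, or the activity score built from it, above 25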
TORC1 bypass – wildtype yeast growth loss with TORC1 bypass cells unaffected | shares compounds with LAP4 TOR yeast | S. cerevisiae BY4741 spot growth rating, 48-72 h; stronger effect = lower value | growth rating (0-3) at 30 µM | 120 tested, under 10 active;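 active = growth rating at most 1 for wild type yeast while the TORC1 bypass strain still grows fully, rated 3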
Starred values were filed as active, the others as inactive; ? = inconclusive; . = not tested or not shown. A selection: hits, their analogues and other compounds. The true share with any hit is near 0.93%.

SMILES	AGP1-GFP MLPCN	MEP2 TOR yeast	LAP4 TOR yeast	RPL19A TOR yeast	CIT2-GFP yeast	LAP4-GFP pick2	MEP2-GFP pick2	RPL19A GFP CP2	CIT2 GFP CP2	AGP1 GFP CP2	s288c autofluor	others
COc1ccc(CS(=O)(=O)CC2(O)CCN(C(=O)c3cccc(C(F)(F)F)c3)CC2)cc1	110.7	99.4	105.1	98.4	109.4	.	.	.	.	.	.
COc1ccc(OC)c(NC(=O)COC(=O)CCCN=C2NS(=O)(=O)c3ccccc32)c1	105.5	110.1	162.8*	86.2	83.9	100.0	101.5	100.0	98.4	101.1	.
Cc1ccc(/C=C/C(=O)c2ccccc(=O)c2O)c(C)c1	19.8	180.7*	106.1	63.7	102.6	.	.	.	.	.	0.91
Cc1cc(-c2ccco2)c(C#N)c2nc3ccccc3n12	56.1	103.7	115.9	58.6	50.9	117.2	136.2	66.3	126.5	72.6	.
Cc1ccc(NC(=O)ON=C2CCCC2)cc1	55.1	103.3	120.3	94.5	219.0*	.	.	.	.	.	1.61
Cn1c(C(=O)N2CCOCC2)cc2c(=O)n3ccccc3nc21	?	142.6	64.1	61.0	?	.	.	.	.	.	.
Cc1ccc(O)c(C(=O)CC(=O)c2ccccc2Cl)c1	50.6	111.3	74.3	51.2	69.3	103.8	101.5	98.8	108.6	97.0	.
Cc1ccc(Cl)cc1NC(=O)CN1C(=O)NC(C)(C2CC2)C1=O (stereo not given)	101.6	107.8	150.8*	83.6	99.0	102.2	103.1	99.1	105.7	102.2	.
COc1ccc(-c2cn(Cc3ccc(C(=O)c4ccccc4)cc3)nn2)cc1	96.7	114.0	163.8*	86.6	104.9	100.2	96.1	98.9	119.6	100.0	.
O=C(C1CCN(S(=O)(=O)c2ccccc2F)CC1)N1CCN(Cc2ccc3c(c2)OCO3)CC1	95.5	92.9	91.5	93.1	94.5	.	.	.	.	.	.
O=C(NCCSc1ccccc1)c1ccc(Br)cc1	88.3	92.9	114.1	96.0	77.0	.	.	.	.	.	.
COc1ccccc1[C@]1(C)ON(c2ccccc2C(F)(F)F)C1=O	87.3	89.3	156.3*	91.8	88.7	150.3*	110.0	100.4	107.1	100.5	0.3
O=C(NCCCN1CCN(c2cccc(Cl)c2)CC1)c1ccc(N2CCCC2=O)cc1	104.7	102.3	101.4	103.5	104.8	.	.	.	.	.	.
CCOC(=O)C(C(=O)OCC)c1cc(Br)c2noc3c2c1C(=O)c1ccccc1-3	86.3	111.2	143.3	93.2	89.0	.	.	.	.	.	.

Bioassay records: PubChem BioAssay, NMMLSC
